Measurements published in PubChem BioAssay (NCATS).
Records with an inconclusive call do not appear. Unmarked numbers belong to inactive results. The source made the active and inactive calls. The call rests on the fitted dose curve; in most records, active means well fitted curve in the direction sought with a large enough effect; inconclusive means small, poorly fitted or top-dose-only effect, or another doubt; inactive means no such curve, though single readings can be large; an effect the other way counts as inactive or inconclusive.

Molecular target: Rap guanine nucleotide exchange factor 3 (Homo sapiens) (UniProt O95398)
Sequence (O95398 whole entry, looked up): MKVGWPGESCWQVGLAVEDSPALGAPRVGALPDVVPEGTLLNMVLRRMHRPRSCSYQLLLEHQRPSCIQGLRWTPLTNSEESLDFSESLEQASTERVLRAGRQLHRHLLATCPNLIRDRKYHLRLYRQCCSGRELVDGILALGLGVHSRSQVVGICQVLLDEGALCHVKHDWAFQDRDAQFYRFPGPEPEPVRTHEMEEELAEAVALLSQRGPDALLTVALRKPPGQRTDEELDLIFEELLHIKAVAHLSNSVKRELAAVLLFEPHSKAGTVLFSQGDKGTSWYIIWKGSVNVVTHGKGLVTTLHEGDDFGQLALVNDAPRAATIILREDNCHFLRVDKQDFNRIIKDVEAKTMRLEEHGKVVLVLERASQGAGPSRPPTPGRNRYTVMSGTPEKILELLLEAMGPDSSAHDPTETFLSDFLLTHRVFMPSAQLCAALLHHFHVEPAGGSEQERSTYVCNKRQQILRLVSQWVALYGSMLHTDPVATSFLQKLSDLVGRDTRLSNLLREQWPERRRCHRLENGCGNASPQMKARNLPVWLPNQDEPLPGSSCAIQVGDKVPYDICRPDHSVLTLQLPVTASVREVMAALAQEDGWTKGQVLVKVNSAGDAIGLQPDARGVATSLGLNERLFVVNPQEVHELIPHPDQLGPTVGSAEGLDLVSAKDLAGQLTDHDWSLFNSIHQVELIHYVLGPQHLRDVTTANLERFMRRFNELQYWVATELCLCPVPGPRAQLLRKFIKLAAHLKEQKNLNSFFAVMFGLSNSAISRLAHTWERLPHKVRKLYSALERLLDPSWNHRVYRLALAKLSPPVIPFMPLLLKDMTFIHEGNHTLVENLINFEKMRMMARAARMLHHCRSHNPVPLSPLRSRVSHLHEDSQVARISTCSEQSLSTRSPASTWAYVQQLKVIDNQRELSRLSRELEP
Experiment: Confirmatory qHTS for antagonist of cAMP-regulated guanine nucleotide exchange factor 3 (EPAC1) (AID 1645880); further: nearly all actives have a fitted effect of over 55% in size;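 on activity, negative = inhibition: plate controls were DMSO only for no effect and full effect of the ATA control for full effect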
Settings: EPAC1 Rap1B-BODIPY-GDP exchange, fluorescence; activity, negative = inhibition: at 115 µM (top of the series)
In short: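 Nucleotide exchange uses 100 nM EPAC1, 250 nM RAP1B-BODIPY-GDP and 50 uM GDP, with compounds in a concentration-titration series. After 5 min at room temperature, fluorescence (480 nm ex/540 nm em) is read every 5 min for 30 min. Data are normalized to control ATA and DMSO.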
Potency means the concentration at half of the fitted maximal effect.

Going from `COc1ccc(C2CC(=O)Oc3ccc(OC)cc32)cc1` (stereo not given) to `COc1ccc(/C=C/C(=O)c2ccc(Cl)cc2)c(OC)c1`, the “activity, negative = inhibition” value falls from -24.4% to -29.3%.

Compared with `Cc1ccc(C2(c3noc(CN(C)CC4CCCCO4)n3)CCCC2)cc1` (stereo not given), `Cc1ccc(C23CC4CC(CC(C(=O)N(C)C)(C4)C2)C3)cc1` is higher in “activity, negative = inhibition” value: -23.8% for the first, -18.7% for the second.

Going from `Cc1ccc(C2N(c3cccc(Cl)c3)C(=O)N3CCCN23)cc1` (stereo not given) to `COc1ccc(Cl)cc1NC(=O)CN1c2ccccc2CC1C` (stereo not given), the “activity, negative = inhibition” value rises from -32.7% to -29%.

Compared with `COC(=O)c1cn(C(=O)c2ccc(OC)c(OC)c2)c2ccccc12`, `COC(=O)c1cn(S(=O)(=O)c2ccccc2)c2ccccc12` is higher in “activity, negative = inhibition” value: -17.6% for the first, -7.4% for the second.

Compared with `COc1ccc(C(=O)N(Cc2ccccc2)c2cccc(C)c2)cc1`, `COc1ccc(-c2ccc(CCC(=O)O)n2-c2ccc(Cl)cc2C)cc1` is higher in “activity, negative = inhibition” value: -17.5% for the first, -17% for the second.

Going from `Cc1ccc(CN(Cc2ccco2)C(=O)c2ccco2)cc1` to `CCN(Cc1cc(=O)oc2cc(C)ccc12)c1ccccc1`, the “activity, negative = inhibition” value rises from -22.1% to -19.9%.

Compared with `O=C(O)CCCN1C(=O)/C(=C/c2cn(-c3ccccc3)nc2-c2cccs2)SC1=S`, `COC(=O)C1=NN(c2ccccc2)C2(S1)SC(C(C)=O)=C(C)N2c1ccccc1` (stereo not given) is lower in “activity, negative = inhibition” value: 4.74% for the first, -9.28% for the second.

First: CC1CCCN(C2(O)C(=O)Nc3ccc(Br)cc32)C1 (stereo not given)
Second: Cc1nc(Nc2ccc(Br)cc2Br)c([N+](=O)[O-])c(=O)[nH]1
The “activity, negative = inhibition” value of the first is higher: -8.53% for the first, -11% for the second.

Compared with `O=c1cc(N2CCCCC2)c(-c2ccccc2)nn1Cc1ccccc1`, `COc1cnc(-c2ccccc2)nc1Sc1ccccc1` is higher in “activity, negative = inhibition” value: -26.6% for the first, -13.7% for the second.

First: COc1ccc2c(c1)CCc1c(C(=O)N3CCCc4ccccc43)noc1-2
Second: O=C(c1noc2c1CCc1ccccc1-2)N1CCCc2ccccc21
The “activity, negative = inhibition” value of the first is higher: -20.6% for the first, -29.7% for the second.

Going from `O=C(O)Cc1ccc(NC(=O)C(c2ccccc2)c2ccccc2)cc1` to `O=C(O)c1ccc(NC(=O)C(c2ccccc2)c2ccccc2)cc1`, the “activity, negative = inhibition” value falls from -14.4% to -24.3%.

Going from `COC(=O)c1cccc(F)c1C(=O)c1cccc2ccccc12` to `COC(=O)c1ccc2nc(-c3ccc(Cl)cc3)c(Cc3cccc(F)c3)n2c1`, the “activity, negative = inhibition” value rises from -24.3% to -5.72%.

First: COc1ccc(-n2cc(-c3ccccc3)c3c(N4CCOCC4)ncnc32)cc1
Second: COc1ccc2ccc3c(c2c1)N=C[C@]1(O3)N(C)c2ccccc2C1(C)C
The “activity, negative = inhibition” value of the first is lower: -19.6% for the first, -16.6% for the second.

First: CNc1snc(C)c1C(=O)OCC(=O)Nc1ccc(C)cc1F
Second: COC(=O)c1ccc2nc(-c3ccc(F)cc3)c(Cc3cccc(F)c3)n2c1
The “activity, negative = inhibition” value of the first is lower: -24.9% for the first, -19.3% for the second.

Going from `COC(=O)c1ccc2nc(-c3ccc(OC)c(OC)c3)c(CC3CCCCC3)n2c1` to `COC(=O)c1ccc2nc(-c3cccc(Br)c3)c(Cc3ccsc3)n2c1`, the “activity, negative = inhibition” value rises from -30.8% to -29%.

First: CC(=O)O[C@H]1c2ccccc2-c2ccccc2[C@@H]1OC(C)=O
Second: COc1ccc(S(=O)(=O)Nc2ncccc2C)c2ccccc12
The “activity, negative = inhibition” value of the first is higher: -13% for the first, -34% for the second.

Compared with `COC(=O)[C@@H]1CC[C@@](C)(c2ccc(OC)cc2)C1(C)C`, `COc1ccccc1N(C)c1cc2c(c3c1ccn3C)C1CCC2O1` (stereo not given) is higher in “activity, negative = inhibition” value: -17.3% for the first, -10.6% for the second.

Compared with `Cc1ccc(-c2nn3cnnc3c3ccccc23)cc1C`, `Cc1ccc2cccc(Oc3nnnn3-c3ccccc3)c2n1` is higher in “activity, negative = inhibition” value: -28.7% for the first, -20.9% for the second.

For `CC(=O)Nc1ccc(NC(=O)C2Cc3c(-c4ccc5c(c4)OCO5)ccnc3O2)cc1` (stereo not given), the “activity, negative = inhibition” value was -22%.

For `CCCCC[C@@H]1C=C(C(=O)O)[C@H](c2ccc(Cl)c(Cl)c2)N1S(=O)(=O)c1ccc(C)cc1`, the Potency was 30.1 µM (active).
For `CCCC[C@@H]1C=C(C(=O)O)[C@H](c2ccc(Cl)c(Cl)c2)N1S(=O)(=O)c1ccc(C)cc1`, the Potency was 84.9 µM (active).
`CCn1c(=O)c(C(=O)NNS(=O)(=O)c2ccc(C)cc2)c(O)c2ccccc21` was tested, and the Potency was 75.7 µM (active).

Molecular target: Rap guanine nucleotide exchange factor 3 (Homo sapiens) (UniProt O95398)
Experiment: Confirmatory qHTS for agonist of cAMP-regulated guanine nucleotide exchange factor 3 (EPAC1) (AID 1645881); further: nearly all actives have a fitted effect of over 75% in size;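 on activation: EPAC1 catalysed release of BODIPY-GDP from Rap1B seen as fluorescence loss; 100% = effect of cAMP agonist control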
Settings: EPAC1 Rap1B BODIPY-GDP exchange fluorescence; series mostly up to 154 µM; activation: at the top concentration

First: COc1ccc(C2CC(=O)Oc3ccc(OC)cc32)cc1 (stereo not given)
Second: COc1ccc(/C=C/C(=O)c2ccc(Cl)cc2)c(OC)c1
The “activation” value of the first is lower: -1.01% for the first, 19.9% for the second.

Compared with `CCCCC[C@@H]1C=C(C(=O)O)[C@H](c2ccc(Cl)c(Cl)c2)N1S(=O)(=O)c1ccc(C)cc1`, `CCCC[C@@H]1C=C(C(=O)O)[C@H](c2ccc(Cl)c(Cl)c2)N1S(=O)(=O)c1ccc(C)cc1` is higher in “activation” value: -28.7% for the first, -24.6% for the second.

Going from `Cc1ccc(C2(c3noc(CN(C)CC4CCCCO4)n3)CCCC2)cc1` (stereo not given) to `Cc1ccc(C23CC4CC(CC(C(=O)N(C)C)(C4)C2)C3)cc1`, the “activation” value rises from -2.66% to 26.9%.

First: Cc1ccc(C2N(c3cccc(Cl)c3)C(=O)N3CCCN23)cc1 (stereo not given)
Second: COc1ccc(Cl)cc1NC(=O)CN1c2ccccc2CC1C (stereo not given)
The “activation” value of the first is lower: 10.5% for the first, 13.5% for the second.

Going from `COC(=O)c1cn(C(=O)c2ccc(OC)c(OC)c2)c2ccccc12` to `COC(=O)c1cn(S(=O)(=O)c2ccccc2)c2ccccc12`, the “activation” value rises from 16% to 26.2%.

Compared with `COc1ccc(C(=O)N(Cc2ccccc2)c2cccc(C)c2)cc1`, `COc1ccc(-c2ccc(CCC(=O)O)n2-c2ccc(Cl)cc2C)cc1` is lower in “activation” value: 16.9% for the first, 5.8% for the second.

Compared with `Cc1ccc(CN(Cc2ccco2)C(=O)c2ccco2)cc1`, `CCN(Cc1cc(=O)oc2cc(C)ccc12)c1ccccc1` is higher in “activation” value: -1.29% for the first, 11.9% for the second.

Compared with `CC1CCCN(C2(O)C(=O)Nc3ccc(Br)cc32)C1` (stereo not given), `Cc1nc(Nc2ccc(Br)cc2Br)c([N+](=O)[O-])c(=O)[nH]1` is higher in “activation” value: 8.23% for the first, 11.3% for the second.

First: O=c1cc(N2CCCCC2)c(-c2ccccc2)nn1Cc1ccccc1
Second: COc1cnc(-c2ccccc2)nc1Sc1ccccc1
The “activation” value of the first is higher: 25.3% for the first, 9.21% for the second.

First: COc1ccc2c(c1)CCc1c(C(=O)N3CCCc4ccccc43)noc1-2
Second: O=C(c1noc2c1CCc1ccccc1-2)N1CCCc2ccccc21
The “activation” value of the first is higher: 12.5% for the first, 10.3% for the second.

Going from `COC(=O)C1=NN(c2ccccc2)C2(S1)SC(C(C)=O)=C(C)N2c1ccccc1` (stereo not given) to `COC(=O)c1cccc(F)c1C(=O)c1cccc2ccccc12`, the “activation” value falls from 13.5% to 11.6%.

Going from `O=C(O)Cc1ccc(NC(=O)C(c2ccccc2)c2ccccc2)cc1` to `O=C(O)c1ccc(NC(=O)C(c2ccccc2)c2ccccc2)cc1`, the “activation” value rises from 3.19% to 11.3%.

Going from `COc1ccc(-n2cc(-c3ccccc3)c3c(N4CCOCC4)ncnc32)cc1` to `COc1ccc2ccc3c(c2c1)N=C[C@]1(O3)N(C)c2ccccc2C1(C)C`, the “activation” value falls from 23.4% to 16.1%.

First: CNc1snc(C)c1C(=O)OCC(=O)Nc1ccc(C)cc1F
Second: CCn1c(=O)c(C(=O)NNS(=O)(=O)c2ccc(C)cc2)c(O)c2ccccc21
The “activation” value of the first is lower: -1.17% for the first, 10.5% for the second.

First: COC(=O)c1ccc2nc(-c3ccc(OC)c(OC)c3)c(CC3CCCCC3)n2c1
Second: COC(=O)c1ccc2nc(-c3cccc(Br)c3)c(Cc3ccsc3)n2c1
The “activation” value of the first is lower: 1.13% for the first, 3.05% for the second.

First: CC(=O)O[C@H]1c2ccccc2-c2ccccc2[C@@H]1OC(C)=O
Second: COc1ccc(S(=O)(=O)Nc2ncccc2C)c2ccccc12
The “activation” value of the first is lower: 5.86% for the first, 15.3% for the second.

Going from `COC(=O)[C@@H]1CC[C@@](C)(c2ccc(OC)cc2)C1(C)C` to `COc1ccccc1N(C)c1cc2c(c3c1ccn3C)C1CCC2O1` (stereo not given), the “activation” value rises from 7.72% to 18.3%.

First: COC(=O)c1ccc2nc(-c3ccc(Cl)cc3)c(Cc3cccc(F)c3)n2c1
Second: COC(=O)c1ccc2nc(-c3ccc(F)cc3)c(Cc3cccc(F)c3)n2c1
The “activation” value of the first is lower: 6.57% for the first, 7.55% for the second.

Compared with `Cc1ccc(-c2nn3cnnc3c3ccccc23)cc1C`, `Cc1ccc2cccc(Oc3nnnn3-c3ccccc3)c2n1` is higher in “activation” value: 3.27% for the first, 18.6% for the second.

`CC(=O)Nc1ccc(NC(=O)C2Cc3c(-c4ccc5c(c4)OCO5)ccnc3O2)cc1` (stereo not given) was tested, and the “activation” value was 16.3%.

With `O=C(O)CCCN1C(=O)/C(=C/c2cn(-c3ccccc3)nc2-c2cccs2)SC1=S` the Potency was 112 µM (active).
